Drawing on PubChem BioAssay (NCI), this text covers growth for eleven molecules.

This is part of a sample that, as a whole, favours compounds with a hit. Of some 83,000 tested, about 20% had one in any assay.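 Cells were grown in 96-well plates and exposed to the test compound at a single concentration for 48 hours; results are reported as percent growth, with values below 10 considered active.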 A number with no mark means an inactive call. Active and inactive are the calls of the source.

Some test systems named below: NCI-H23 lung; NCI-H226 lung; NCI-H322M lung; HOP-62 NSCLC; NCI-H460 lung; HOP-92 NSCLC; NCI-H522 lung; 786-0 renal; COLO 205 colon; A549/ATCC NSCLC.
Assay in all cases: NCI-60 one-dose screen, 48 h (100 = growth as untreated, 0 = no growth, -100 = all killed)
What all share (details): 10 µM unless noted

With `CC1(C)C(=O)/C(=C\c2ccco2)C[C@]2(C)[C@H]3CC=C4[C@@H]5C[C@](C)(C(=O)O)CC[C@]5(C)CC[C@@]4(C)[C@]3(C)CC[C@@H]12`, the growth was -64% [100 µM] (active) in the experiment on NCI-H23 lung; -29.3% [100 µM] (active) in the experiment on NCI-H226 lung; -91.9% [100 µM] (active) with NCI-H322M lung; -67.7% [100 µM] (active) in the experiment with HOP-62 NSCLC; -73.5% [100 µM] (active) in the experiment with NCI-H460 lung; -82.8% [100 µM] (active) in the experiment on HOP-92 NSCLC. Besides, the growth is -64.4% [100 µM] (active) in the experiment on NCI-H522 lung, -53.6% [100 µM] (active) in the experiment on 786-0 renal and -62.2% [100 µM] (active) in the experiment with COLO 205 colon.
On to `Cc1cnc([C@]23CC[C@@H](C)[C@H](C)[C@H]2C2=CC[C@@H]4[C@@]5(C)Cc6c([nH]c7ccccc67)C(C)(C)[C@@H]5CC[C@@]4(C)[C@]2(C)CC3)o1`, for which the growth with NCI-H23 lung is 27.8% [100 µM]; in the experiment with NCI-H226 lung, 59.2% [100 µM]; with NCI-H322M lung, 37% [100 µM]; in the experiment on HOP-62 NSCLC it was 43.8% [100 µM]; in the experiment with NCI-H460 lung it was 16.7% [100 µM]; with HOP-92 NSCLC it was 30.5% [100 µM]. Also, the growth in the experiment with NCI-H522 lung was 79.5% [100 µM]; in the experiment on 786-0 renal, 27% [100 µM]; in the experiment on COLO 205 colon, 43% [100 µM].
`CC(C)(C)c1cc(C(=O)Nc2ccccc2C(=O)NCCN)cc(C(C)(C)C)c1`: the growth is 79.9% in the experiment on NCI-H23 lung; 78.3% in the experiment on NCI-H226 lung; 21.9% with NCI-H322M lung; 67.8% in the experiment on HOP-62 NSCLC; -55.2% (active) with NCI-H460 lung; 19.6% in the experiment on HOP-92 NSCLC. Besides, the values for the growth in the experiment on NCI-H522 lung, with 786-0 renal and in the experiment with COLO 205 colon were 16.1%, -35.7% (active) and -76.6% (active), respectively.
On to `CN(C)c1ccc(-c2ccc(-c3ccc(C(=N)N)cc3)s2)cc1`, for which the growth was -46.4% (active) with NCI-H23 lung; 87.4% with NCI-H226 lung; 40.2% in the experiment on NCI-H322M lung; -33.2% (active) in the experiment on HOP-62 NSCLC; -71.1% (active) in the experiment with NCI-H460 lung; 24.5% with HOP-92 NSCLC. Further, the growth in the experiment on NCI-H522 lung was -50.3% (active); in the experiment on 786-0 renal, -63.9% (active); in the experiment on COLO 205 colon, -66.6% (active).
In the case of `CCOC(=O)C1=C(C(=O)c2ccc(Br)cc2)C(c2ccc(Br)cc2)NC(=S)N1` (centres undefined), the growth is 98% in the experiment with NCI-H23 lung; 94.9% in the experiment with NCI-H226 lung; 97.3% in the experiment with NCI-H322M lung; 88.4% with HOP-62 NSCLC; 101% in the experiment on NCI-H460 lung; 96.3% in the experiment with HOP-92 NSCLC. Also, the results for the growth with NCI-H522 lung, in the experiment on 786-0 renal and in the experiment with COLO 205 colon were 95.9%, 106% and 118%, respectively.
Consider `Cc1cc(C)c(O)c(CNCCCCCCNCc2cc(C)cc(C)c2O)c1`, for which the growth in the experiment on NCI-H23 lung was 56%; in the experiment with NCI-H226 lung, 81.6%; with NCI-H322M lung it was -12.6% (active); in the experiment with HOP-62 NSCLC it was 17.6%; in the experiment on NCI-H460 lung, -62.6% (active); in the experiment with HOP-92 NSCLC, 12.1%. In addition, the values for the growth in the experiment with NCI-H522 lung, with 786-0 renal and in the experiment on COLO 205 colon were -13% (active), 54.5% and -72.8% (active), respectively.
Turning to `COc1cc(-c2nc(SCCC(C)C)nc(Nc3ccc(S(N)(=O)=O)cc3)c2C#N)cc(OC)c1OC`, the growth is 51.2% in the experiment with NCI-H23 lung; 44% with NCI-H226 lung; 72.7% in the experiment on NCI-H322M lung; 33.5% in the experiment with HOP-62 NSCLC; 19.7% in the experiment with NCI-H460 lung; 2.39% (active) with HOP-92 NSCLC. Also, the growth in the experiment on NCI-H522 lung is 45%; with 786-0 renal it was 31.4%; with COLO 205 colon, 29.8%.
Take `CCOC(=O)c1nn(C2CCCCO2)c2ccc(NC(=O)CSc3nc4ccccc4c(=O)[nH]3)cc12` (centres undefined): the growth with NCI-H23 lung is 102%; with NCI-H226 lung, 97.6%; with NCI-H322M lung, 92.5%; in the experiment on HOP-62 NSCLC it was 88.2%; with NCI-H460 lung it was 98.9%; in the experiment on HOP-92 NSCLC it was 92.5%. The growth in the experiment on NCI-H522 lung is 100%; with 786-0 renal, 91%; with COLO 205 colon it was 126%.
Turning to `CC1Cc2c(Cl)ncnc2N(C)c2ccc(O)cc21` (centres undefined), the growth was 45.7% with NCI-H23 lung; 82.2% in the experiment on NCI-H226 lung; 44.2% in the experiment with NCI-H322M lung; 53.8% in the experiment on HOP-62 NSCLC; 84.3% in the experiment with NCI-H460 lung; 85.1% in the experiment on HOP-92 NSCLC. The growth with NCI-H522 lung was 92.5%; in the experiment with 786-0 renal, -3.93% (active); with COLO 205 colon, 91.7%.
As to `CC1(C)CC(=O)c2c(ccc(C(=O)C[C@@H](N)CO)c2N)O1`, the growth was 45.9% with NCI-H23 lung; 27.5% in the experiment with NCI-H226 lung; 2.01% (active) with HOP-62 NSCLC; 4.1% (active) in the experiment on NCI-H460 lung; 82.7% in the experiment with HOP-92 NSCLC; 20.1% in the experiment on NCI-H522 lung. Also, the values for the growth in the experiment with A549/ATCC NSCLC, with 786-0 renal and with COLO 205 colon were 15.3%, 66.7% and 17.9%, respectively.
On to `O=C(N/N=C\c1cc(Cl)ccc1O)N/N=C/c1cc(Cl)ccc1O`, for which the growth in the experiment with NCI-H23 lung was 45.7%; with NCI-H226 lung it was 73%; in the experiment on HOP-62 NSCLC, 54%; in the experiment with NCI-H460 lung, 16.1%; in the experiment with HOP-92 NSCLC it was 21%; in the experiment with NCI-H522 lung, 14%. Also, the figures for the growth with A549/ATCC NSCLC, with 786-0 renal and in the experiment on COLO 205 colon were 26.2%, 78% and 46.3%, respectively.
